IL1B secr inh – qHTS for Inhibitors of Inflammasome Signaling: IL-1-beta AlphaLISA Primary Screen | activity change, % at 57.5 µM | THP-1 LPS/ATP IL-1B secretion, AlphaLISA, 16 h; active compounds read low | 4.7% of 360,000 active; in the data active = activity change below about -50%; inconclusive = mostly about -30% to -49%
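Secreted IL-1B measured by AlphaLISA bead assay after 16 h compound exposure of THP-1 cells; compounds (final up to 57.5 uM) added 1 h before LPS (250 ng/mL) and ATP (1.25 mM) stimulation; lower signal means less secretion.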
DT40 TDP1 no CPT – qHTS for Inhibitors of human tyrosyl-DNA phosphodiesterase 1 (TDP1): qHTS in cells in absence of CPT; DT40 Tdp1-/- hTDP1 cells, no CPT, ATP luminescence, 48 h; Potency, µM (doses to about 46.2 µM), most hits filed as inhibitors; 15% of 420,000 active; AID 686978, 2013; also: nearly all actives have a fitted effect of over 55% in size
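DT40 Tdp1-/-;hTDP1 cells, no CPT (DMSO vehicle only), 400 cells/well; compounds pin-transferred; ≥48 hr, 37 °C; CellTiter-Glo 30 min RT dark, luminescence read.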
HepG2 tox – qHTS for Inhibitors of TGF-b: Cytotox Counterscreen; 0.76% of 410,000 active; Potency, µM (top dose mostly 46.1 µM), usual class: cytotoxic; HepG2 CAGA-GFP viability, ATP luminescence, 18 h
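CellTiter-Glo luminescence gave cytotoxicity after 18 hours at 37 degrees C. The cells were HepG2 CAGA-GFP in 1% FBS DMEM, stimulated with 500 pg/mL TGF-beta after compound addition. %Activity was normalised to no-cell wells (complete cell-killing) and DMSO (no toxicity), and curves were fitted and classified.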
DT40 TDP1 CPT – qHTS for Inhibitors of human tyrosyl-DNA phosphodiesterase 1 (TDP1): qHTS in cells in presence of CPT. Potency, µM (titrated, usually from 46.2 µM), hits mostly inhibitors. 12% of 420,000 active. chicken DT40 Tdp1-/-;hTDP1 cells + 20 nM CPT, ATP luminescence, 48 h; also: nearly all actives have a fitted effect of over 55% in size
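Cell growth measured by CellTiter-Glo luminescence after a minimum 48 h, 37 C compound exposure with 20 nM CPT in Tdp1-knockout DT40 cells stably expressing hTDP1, seeded 400/well; qHTS titration format.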
TGFb SMAD3 inh – qHTS for Inhibitors of TGF-b; HepG2 CAGA-GFP TGF-b/SMAD3 reporter, GFP fluorescence, 18 h; TGF-beta stimulated, 500 pg/mL final; Potency, µM (top dose mostly 46.1 µM), hits mostly inhibitors; 1.2% of 410,000 active; also: nearly all actives have a fitted effect of over 65% in size
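TGF-beta reporter screen: HEPG2 CAGA-GFP, 1% FBS, 500 pg/mL TGF-beta final, 18 h; per-cell GFP summed per well; curves fitted and categorized by class.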
S-ASM inh – Inhibitors of Secretory Acid Sphingomyelinase (S-ASM): qHTS | Sphingomyelin phosphodiesterase (Homo sapiens), P17405 | placental ASM, HMU-PC fluorogenic substrate, 60 min | Potency, µM (doses to about 57.5 µM), actives largely listed as inhibitors | 0.006% of 340,000 active | AID 504937, 2011
Target sequence (P17405 47-631 limits assumed): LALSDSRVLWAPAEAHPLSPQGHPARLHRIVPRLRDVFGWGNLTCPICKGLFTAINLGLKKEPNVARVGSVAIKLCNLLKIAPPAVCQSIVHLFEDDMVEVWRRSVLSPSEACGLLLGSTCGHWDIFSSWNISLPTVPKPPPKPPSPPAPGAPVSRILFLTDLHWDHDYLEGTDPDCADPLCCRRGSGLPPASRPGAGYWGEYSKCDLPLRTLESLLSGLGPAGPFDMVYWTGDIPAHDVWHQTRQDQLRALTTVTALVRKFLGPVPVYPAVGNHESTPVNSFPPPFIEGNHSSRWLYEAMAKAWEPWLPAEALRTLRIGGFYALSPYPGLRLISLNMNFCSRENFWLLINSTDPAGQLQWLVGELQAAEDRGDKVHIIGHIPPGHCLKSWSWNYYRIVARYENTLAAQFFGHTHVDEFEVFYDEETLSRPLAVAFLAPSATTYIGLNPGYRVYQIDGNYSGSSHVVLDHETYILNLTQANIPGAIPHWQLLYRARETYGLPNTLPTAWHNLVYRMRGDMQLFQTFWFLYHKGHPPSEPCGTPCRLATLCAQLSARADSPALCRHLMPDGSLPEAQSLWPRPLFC
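Fluorescence read-out (Ex 386 nm, Em 447 nm) after stopping the reaction at pH 10. Enzyme: ASM from human placenta; substrate HMU-PC0, 9 uM final; 60 min, 37 °C. Compound preincubation 10 min, ambient temperature.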
Of the large screens only hits and unclear results are named; the others gave an inactive call. Hits are enriched below; roughly 19% of the tested compounds scored in any of these assays. Unless noted, calls follow the shape of the dose curve; as a rule, active = well fitted curve in the direction sought with a large enough effect; inconclusive = small, poorly fitted or top-dose-only effect, or another doubt; inactive = no such curve, though single readings can be large; an effect the other way counts as inactive or inconclusive.

Cc1ccc(CNC(=O)CSc2ncc3c(n2)-c2cc(Cl)ccc2N(C)S3(=O)=O)cc1	DT40 TDP1 no CPT inconclusive, DT40 TDP1 CPT inconclusive (no result: IL1B secr inh, S-ASM inh)
CCOc1ccc(-n2c(COc3ccc(C)cc3)nnc2SCC(N)=O)cc1	none
COc1ccc(C[C@H]2CN3C(=NC[C@@H]3Cc3ccccc3)N2CCNC(=O)CCC2CCCCC2)cc1	DT40 TDP1 no CPT 16µM, DT40 TDP1 CPT 13µM, TGFb SMAD3 inh inconclusive
CC(=O)Nc1ccc(C(=O)N2CCCC(c3cc(C(=O)Nc4ccccc4Cl)no3)C2)cc1 (stereo not drawn)	DT40 TDP1 no CPT inconclusive, DT40 TDP1 CPT inconclusive (no result: S-ASM inh)
CC(NC(=O)c1cc(-c2ccc3c(c2)OCO3)nc2ccccc12)C(C)(C)C (stereo not drawn)	DT40 TDP1 no CPT inconclusive, DT40 TDP1 CPT inconclusive, TGFb SMAD3 inh inconclusive
CCN(CC)S(=O)(=O)c1cccc(C(=O)NNC(=O)C2=NN(c3ccccc3)C(=O)CC2)c1	none
CC(C)C[C@@H](CN1CCC[C@@H]1CN1C(=O)C(=O)NC[C@@H]1Cc1ccccc1)N1C[C@H](Cc2ccc(O)cc2)N(CCc2ccccc2)C(=O)C1=O	DT40 TDP1 no CPT inconclusive, DT40 TDP1 CPT inconclusive, TGFb SMAD3 inh inconclusive
CCc1nc(SCC(=O)N2CCOCC2)c2c(=O)n(C)c(=O)n(C)c2n1	none
COc1ccc(N2CCN(C(=O)c3cc(-c4cc(OC)ccc4OC)nc4ccccc34)CC2)cc1	DT40 TDP1 no CPT 23µM, DT40 TDP1 CPT 23µM
CC(C)NC(=O)c1ccc(COc2cc(Cl)ccc2Cl)o1	IL1B secr inh -62, DT40 TDP1 no CPT 21µM
Cc1c(CN2CCOc3c(cc(-c4ncc(C(F)(F)F)cc4Cl)cc3OCC3CCCO3)C2)cnn1C (stereo not drawn)	none (no result: IL1B secr inh, HepG2 tox, TGFb SMAD3 inh, S-ASM inh)
COc1ccccc1Cc1c(-c2cccc(Cl)c2)nc2ccc(Br)cn12	DT40 TDP1 no CPT 20.6µM, DT40 TDP1 CPT 23.1µM, TGFb SMAD3 inh inconclusive (no result: S-ASM inh)
CN(Cc1ccccc1F)C(=O)CCNC(=O)c1ccc(C(C)(C)C)cc1	DT40 TDP1 no CPT inconclusive, DT40 TDP1 CPT inconclusive
CCn1c(C)nc2cc(C(=O)N/N=C(\C)c3ccc(OC)cc3O)ccc21	DT40 TDP1 no CPT 10µM, DT40 TDP1 CPT 9.2µM, TGFb SMAD3 inh inconclusive
CSc1ncccc1C(=O)NC1CCCCCCC1	none
Cc1ccc(S(=O)(=O)N/N=C/c2cccc(OC3CSC3)c2)cc1	DT40 TDP1 no CPT inconclusive, DT40 TDP1 CPT inconclusive
CC(C)CC1C(=O)N(Cc2cn(CCC3OCCCO3)nn2)CCS(=O)(=O)N1Cc1ccc(-c2ccncc2)cc1 (stereo not drawn)	DT40 TDP1 no CPT 18.4µM, DT40 TDP1 CPT 16.4µM (no result: S-ASM inh)
CCOC(=O)[C@]12CCCC=C1N(Cc1cccc3ccccc13)C(=O)[C@H](CC(=O)NCc1cccs1)C2	DT40 TDP1 no CPT 23.1µM, DT40 TDP1 CPT inconclusive (no result: HepG2 tox, TGFb SMAD3 inh, S-ASM inh)
CNS(=O)(=O)c1ccc2c3c(cccc13)C(=O)N2C	IL1B secr inh -84
COc1cccc(NC(=O)c2oc3ccccc3c2NC(=O)c2ccccc2C)c1	DT40 TDP1 no CPT inconclusive, DT40 TDP1 CPT 10µM (no result: IL1B secr inh, S-ASM inh)
CC(C)CC1C(=O)N(Cc2cn(CCC3OCCO3)nn2)CCS(=O)(=O)N1Cc1ccc(-c2ccc(Cl)c(Cl)c2)cc1 (stereo not drawn)	DT40 TDP1 no CPT 5.17µM, DT40 TDP1 CPT 8.2µM, TGFb SMAD3 inh 11.2µM (no result: S-ASM inh)
CCCCCOc1ccc(Cn2c(=O)oc3ccc(C)cc32)cc1OC	DT40 TDP1 no CPT 20.6µM, DT40 TDP1 CPT 25.9µM (no result: IL1B secr inh, S-ASM inh)
COc1ccc(/C=C(\C#N)c2nc3ccccc3c(=O)[nH]2)cc1OC	DT40 TDP1 no CPT 18µM, DT40 TDP1 CPT inconclusive (no result: IL1B secr inh, S-ASM inh)

Screens (PubChem)
